Read-out in assay [1]: Interleukin-8 (IL8), CXCL8 (gene 3576)
In words: BSK_hDFCGF_IL8: BioMAP Diversity Plus: hDFCGF Assay for Interleukin-8 (IL8) Biomarker Activity (AID 2283058). Conditions: primary human foreskin fibroblasts; actives raise or lower the signal. An outline of the steps:
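Primary human foreskin fibroblasts (hDFCGF system) dosed with chemical; IL-8 measured by ELISA 24 hours later. Bidirectional curve fitting relative to DMSO baseline; cytotoxicity tracked in parallel cultures by SRB total protein staining.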

Assay [2] is described as follows: BSK_hDFCGF_Proliferation: Cell Proliferation Assessment in the BioMAP Diversity Plus: hDFCGF Assay (AID 2283059).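 Also: curves fitted for both rise and fall of signal versus DMSO baseline.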 The following applies: primary human foreskin fibroblasts. Put shortly:
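Sub-confluent human foreskin fibroblast cultures receive test chemical […]. Relative cell number is quantified by sulforhodamine B staining (0.1%, after 10% TCA fixation) at 560 nm, with bidirectional fitting referenced to DMSO.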

Read-out in assay [3]: Macrophage colony-stimulating factor (MCSF), CSF1 (gene 1435)
In words: BSK_hDFCGF_MCSF: BioMAP Diversity Plus: hDFCGF Assay for Macrophage colony-stimulating factor (MCSF) Biomarker Activity (AID 2283060). Conditions: primary human foreskin fibroblasts; actives raise or lower the signal. An outline of the steps: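 Human foreskin fibroblast primary cultures; M-CSF measured by ELISA 24 hours after chemical dosing. Bidirectional fitting relative to DMSO, with overt cytotoxicity tracked by parallel SRB total-protein staining (0.1% SRB, 10% TCA fixation, 560 nm).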

The nature of assay [4]: BSK_hDFCGF_SRB: Viability Assessment in the BioMAP Diversity Plus: hDFCGF Assay (AID 2283061).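 Also: cells exposed to compound for 24 h before the read.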 Conditions: primary human foreskin fibroblasts. An outline of the steps: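 Human foreskin fibroblasts in 96-well plates were treated 24 h. Total protein was measured by 0.1% SRB staining after 10% TCA fixation, read at 560 nm. Data were fitted bidirectionally against DMSO.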
Read-out in assay [5]: TIMP metallopeptidase inhibitor 1 (TIMP1), TIMP1 (gene 7076)
The experiment in a line: BSK_hDFCGF_TIMP1: BioMAP Diversity Plus: hDFCGF Assay for TIMP metallopeptidase inhibitor 1 (TIMP1) Biomarker Activity (AID 2283062). Conditions: primary human foreskin fibroblasts; actives raise or lower the signal. An outline of the steps:
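Human foreskin fibroblast primary cultures dosed for 24 h; secreted/surface TIMP-1 quantified by ELISA. Bidirectional curve fitting against DMSO baseline; cytotoxicity tracked in parallel cultures by SRB total-protein staining.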

Read-out in assay [6]: Monokine induced gamma interferon (MIG), CXCL9 (gene 4283)
In words: BSK_hDFCGF_MIG: BioMAP Diversity Plus: hDFCGF Assay for Monokine induced gamma interferon (MIG) Biomarker Activity (AID 2283063). The following applies: primary human foreskin fibroblasts; actives raise or lower the signal. Put shortly:
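MIG/CXCL9 measured by ELISA 24 h after dosing primary human skin fibroblasts. Activity fitted in both directions against DMSO controls. Cytotoxicity was checked in parallel cultures by SRB staining read at 560 nm.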

Read-out in assay [7]: Matrix Metallopeptidase 1 (MMP1), MMP1 (gene 4312)
The experiment in a line: BSK_hDFCGF_MMP1: BioMAP Diversity Plus: hDFCGF Assay for Matrix Metallopeptidase 1 (MMP1) Biomarker Activity (AID 2283064). The following applies: primary human foreskin fibroblasts; actives raise or lower the signal. An outline of the steps: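 Primary human foreskin fibroblasts in the hDFCGF system were dosed with test chemical, and MMP1 was measured by ELISA 24 h later. Values come from bidirectional curve fitting against the DMSO baseline.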

Read-out in assay [8]: Vascular cell adhesion molecule 1 (VCAM1), VCAM1 (gene 7412)
In words: BSK_hDFCGF_VCAM1: BioMAP Diversity Plus: hDFCGF Assay for Vascular cell adhesion molecule 1 (VCAM1) Biomarker Activity (AID 2283065).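 As to AC50: VCAM-1 protein level quantified by ELISA after 24 h chemical exposure.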 The following applies: primary human foreskin fibroblasts; actives raise or lower the signal. Put shortly:
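Human foreskin fibroblast primary cells dosed with chemical, VCAM-1 measured by ELISA at 24 h. Bidirectional curve fitting relative to DMSO as negative control/baseline.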

Read-out in assay [9]: Plasminogen activator inhibitor-1 (PAI1), SERPINE1 (gene 5054)
The experiment in a line: BSK_hDFCGF_PAI1: BioMAP Diversity Plus: hDFCGF Assay for Plasminogen activator inhibitor-1 (PAI1) Biomarker Activity (AID 2283066). The following applies: primary human foreskin fibroblasts; actives raise or lower the signal. An outline of the steps:
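Human foreskin fibroblasts in the hDFCGF system were dosed with compound for 24 h; PAI-1 was quantified by ELISA. Bidirectional curve fitting used DMSO as negative control and baseline.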

Read-out in assay [10]: Interferon-gamma inducible Protein 10 (IP10), CXCL10 (gene 3627)
The experiment in a line: BSK_KF3CT_IP10: BioMAP Diversity Plus: KF3CT Assay for Interferon-gamma inducible Protein 10 (IP10) Biomarker Activity (AID 2283068). The following applies: primary human keratinocytes with fibroblasts; actives raise or lower the signal. An outline of the steps: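 ELISA read-out of IP-10 after 24 h chemical dosing of human skin primary co-culture (keratinocytes, foreskin fibroblasts). Gain or loss of signal relative to DMSO, bidirectional curve fit.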

A short description of assay [11]: BSK_KF3CT_SRB: Viability Assessment in the BioMAP Diversity Plus: KF3CT Assay (AID 2283069).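 Also: total protein by sulforhodamine B staining as a cytotoxicity measure; read 24 h after compound addition.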 Conditions: primary human keratinocytes with fibroblasts. Put shortly:
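Human primary keratinocyte plus foreskin fibroblast co-culture exposed to chemicals for 24 h. Total protein measured by 0.1% sulforhodamine B staining after 10% TCA fixation, read at 560 nm; bidirectional fitting versus DMSO baseline.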

Read-out in assay [12]: Interleukin-1 alpha (IL1a), IL1A (gene 3552)
In words: BSK_KF3CT_IL1a: BioMAP Diversity Plus: KF3CT Assay for Interleukin-1 alpha (IL1a) Biomarker Activity (AID 2283070). Conditions: primary human keratinocytes with fibroblasts; actives raise or lower the signal. An outline of the steps:
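Human keratinocyte plus foreskin fibroblast primary co-culture, sampled 24 h after chemical dosing. IL-1a measured by ELISA; responses fitted bidirectionally against DMSO baseline (negative control), so gain or loss of signal both count.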

Read-out in assay [13]: Matrix Metallopeptidase 9 (MMP9), MMP9 (gene 4318)
In words: BSK_KF3CT_MMP9: BioMAP Diversity Plus: KF3CT Assay for Matrix Metallopeptidase 9 (MMP9) Biomarker Activity (AID 2283074).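 As to AC50: MMP9 protein level quantified by ELISA in the co-culture.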 Conditions: primary human keratinocytes with fibroblasts; actives raise or lower the signal. Put shortly:
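Keratinocyte plus foreskin fibroblast human primary skin co-culture was dosed with chemical and MMP-9 was quantified by ELISA 24 h later. Bidirectional curve fitting used DMSO as negative control and activity baseline.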

Read-out in assay [14]: urokinase plasminogen activator (uPA), PLAU (gene 5328)
The experiment in a line: BSK_KF3CT_uPA: BioMAP Diversity Plus: KF3CT Assay for urokinase plasminogen activator (uPA) Biomarker Activity (AID 2283075). The following applies: primary human keratinocytes with fibroblasts; actives raise or lower the signal. Put shortly:
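Human keratinocyte plus foreskin fibroblast primary co-culture exposed to chemical for 24 h. uPA levels were quantified by ELISA, and activity was fitted bidirectionally against a DMSO negative-control baseline.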

Read-out in the next assay: CD40, CD40 (gene 958)
The experiment in a line: BSK_LPS_CD40: BioMAP Diversity Plus: LPS Assay for CD40 Biomarker Activity (AID 2283076). The following applies: primary human HUVEC with PBMC; actives raise or lower the signal. Put shortly:
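HUVEC plus PBMC co-culture stimulated with LPS; CD40 quantified by ELISA 24 h after compound dosing. Fitting was bidirectional relative to DMSO. SRB staining of parallel cultures flagged overt cytotoxicity.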

Read-out in assay [15]: E-selectin (Homo sapiens) (UniProt P16581)
In words: BSK_LPS_Eselectin: BioMAP Diversity Plus: LPS Assay for Eselectin Biomarker Activity (AID 2283077). Conditions: primary human HUVEC with PBMC; actives raise or lower the signal. An outline of the steps: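 Human umbilical vein endothelial cells co-cultured with PBMC under LPS stimulation; cell-surface E-selectin measured by ELISA 24 h after dosing. Change in either direction versus DMSO, with SRB total-protein staining in parallel cultures for cytotoxicity.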

Assay [16] in a line: BSK_LPS_SRB: Viability Assessment in the BioMAP Diversity Plus: LPS Assay (AID 2283079).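 Also: total protein by sulforhodamine B absorbance as a cytotoxicity measure; measured one day after compound addition.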 The following applies: primary human HUVEC with PBMC. Put shortly:
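Co-culture of human umbilical vein endothelial cells and PBMC, read 24 h after dosing. Total protein by 0.1% SRB staining after 10% TCA fixation, absorbance at 560 nm; bidirectional fit against DMSO.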

Read-out in assay [17]: Macrophage colony-stimulating factor (MCSF), CSF1 (gene 1435)
In words: BSK_LPS_MCSF: BioMAP Diversity Plus: LPS Assay for Macrophage colony-stimulating factor (MCSF) Biomarker Activity (AID 2283083). Conditions: primary human HUVEC with PBMC; actives raise or lower the signal. Put shortly: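 HUVEC–PBMC co-culture, M-CSF measured by ELISA 24 h after chemical dosing. Fitted in both directions relative to DMSO as negative control; overt cytotoxicity assessed by SRB total-protein staining in parallel cultures.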

Read-out in assay [18]: Tissue Factor, F3 (gene 2152)
The experiment in a line: BSK_LPS_TissueFactor: BioMAP Diversity Plus: LPS Assay for Tissue Factor Biomarker Activity (AID 2283084). Conditions: primary human HUVEC with PBMC; actives raise or lower the signal. Put shortly: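 Human umbilical vein endothelial cells co-cultured with PBMC were dosed with compound. Cell-surface CD142 was measured by ELISA 24 h later. Activity was fitted bidirectionally against DMSO, with SRB total-protein staining in parallel cultures for cytotoxicity.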

Read-out in assay [19]: Tumor necrosis factor (Homo sapiens) (UniProt P01375)
In words: BSK_LPS_TNFa: BioMAP Diversity Plus: LPS Assay for Tumour Necrosis Factor alpha (TNFa) Biomarker Activity (AID 2283085).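 As to AC50: TNFa protein level quantified by ELISA in the co-culture.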 Conditions: primary human HUVEC with PBMC; actives raise or lower the signal. Put shortly:
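Human umbilical vein endothelial cells co-cultured with PBMC were exposed to test chemical and TNFa measured by ELISA 24 h after dosing. Bidirectional curve fitting was done relative to DMSO as negative control and baseline.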

The source of these data is PubChem BioAssay (EPA / NIEHS).

The source made the active and inactive calls. The calls were made as follows: active = hit-call score of the fitted dose curve at least 0.9, where 1 is the maximum; inactive = score below 0.9.

Chain of E-selectin (Homo sapiens) (P16581 whole entry, looked up): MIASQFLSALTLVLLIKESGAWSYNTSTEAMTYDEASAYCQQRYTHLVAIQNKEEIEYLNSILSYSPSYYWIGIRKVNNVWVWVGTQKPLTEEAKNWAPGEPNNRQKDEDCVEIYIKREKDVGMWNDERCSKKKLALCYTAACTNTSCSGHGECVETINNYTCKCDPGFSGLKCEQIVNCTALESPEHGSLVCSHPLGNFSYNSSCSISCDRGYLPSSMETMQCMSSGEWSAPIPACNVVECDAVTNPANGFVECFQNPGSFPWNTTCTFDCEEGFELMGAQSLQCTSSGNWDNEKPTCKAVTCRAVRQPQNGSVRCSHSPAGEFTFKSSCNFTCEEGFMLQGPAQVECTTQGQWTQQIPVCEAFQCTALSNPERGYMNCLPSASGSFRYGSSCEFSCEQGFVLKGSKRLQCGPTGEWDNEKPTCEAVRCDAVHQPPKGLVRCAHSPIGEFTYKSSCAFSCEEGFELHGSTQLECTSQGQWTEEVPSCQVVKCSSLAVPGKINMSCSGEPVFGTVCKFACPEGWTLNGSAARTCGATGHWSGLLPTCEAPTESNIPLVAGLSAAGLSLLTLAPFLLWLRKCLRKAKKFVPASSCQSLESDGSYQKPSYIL
Chain of Tumor necrosis factor (Homo sapiens) (P01375 whole entry, looked up): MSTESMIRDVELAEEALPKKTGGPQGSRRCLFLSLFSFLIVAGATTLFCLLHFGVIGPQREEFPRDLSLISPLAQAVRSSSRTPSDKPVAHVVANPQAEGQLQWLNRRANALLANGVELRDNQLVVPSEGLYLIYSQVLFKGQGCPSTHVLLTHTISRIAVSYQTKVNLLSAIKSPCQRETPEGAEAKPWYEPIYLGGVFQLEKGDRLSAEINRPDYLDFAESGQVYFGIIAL

By AC50 is commonly meant the concentration at which the activity in the assay is half-maximal. In the case of `CC(=O)/C=C/c1ccccc1`, the outcome in assay [1], in assay [2], in assay [3], in assay [4], in [5] and in [6] was inactive. In addition, the outcome in assay [7], in [8], in assay [9], in assay [10], in [11] and in assay [12] was inactive. Besides, the outcome in assay [13], in [14], in assay [16], in [18] and in assay [19] was inactive. The AC50 with CD40, CD40 (gene 958) is 20 µM (active); in assay [15], 31.1 µM (active); in [17], 16.9 µM (active).

As to `COC(C)(C)CCC[C@H](C)C/C=C/C(C)=C/C(=O)OC(C)C`, the outcome in assay [1], in [11] and in [14] was inactive. Moreover, the AC50 was 31.2 µM (active) in assay [2]; 22.7 µM (active) in assay [3]; 30.7 µM (active) in [4]; 29.8 µM (active) in [5]; 33.2 µM (active) in [6]; 32.5 µM (active) in assay [7]. For the same compound, the AC50 in assay [8] was 25 µM (active); in assay [9], 28.4 µM (active); in [10] it was 33.6 µM (active); in assay [12] it was 24.1 µM (active); in [13], 29 µM (active); with CD40, CD40 (gene 958) it was 20 µM (active). The AC50 in [15] was 35.3 µM (active); in [16] it was 29.5 µM (active); in [17] it was 20.5 µM (active); in assay [18], 26.8 µM (active); in [19] it was 32.7 µM (active).

Consider `COCC(=O)N(c1c(C)cccc1C)N1CCOC1=O`, for which the outcome in assay [1], in [2], in [3], in [4], in assay [5] and in assay [6] was inactive. Further, the result in assay [7], in [8], in assay [9], in assay [10], in assay [11] and in assay [12] was inactive. The outcome in [13] was “inactive”; in assay [14] it was “inactive”; with CD40, CD40 (gene 958), “inactive”; in assay [15] it was “inactive”; in assay [16], “inactive”; in assay [17] it was “inactive”. The result in assay [18] and in assay [19] was inactive.

In the case of `Cc1ccc(OP(=O)(Oc2ccc(C)cc2)Oc2ccc(C)cc2)cc1` (tested in a mixture with another compound), the outcome in [1], in assay [5], in [6], in assay [7], in assay [8] and in [9] was inactive. Also, the outcome in assay [10], in assay [11], in assay [12], in [14], in [15] and in [18] was inactive. In assay [19], the outcome was inactive. The AC50 in assay [2] is 20 µM (active); in assay [3], 20 µM (active); in [4], 23.2 µM (active); in [13], 13.6 µM (active); in the assay with CD40, CD40 (gene 958), 7.66 µM (active); in assay [16], 20 µM (active). Besides, in [17], the AC50 is 16.1 µM (active).

For `CC1(C)[C@H](C(=O)O[C@H](C#N)c2cccc(Oc3ccccc3)c2)[C@@H]1C=C(Br)Br`, the result in assay [1], in assay [2], in assay [3], in [4], in assay [5] and in assay [6] was inactive. The outcome in [7], in assay [8], in assay [9], in [10], in assay [11] and in assay [12] was inactive. For the same compound, the outcome is “inactive” in [13]; “inactive” in assay [14]; “inactive” in the assay with CD40, CD40 (gene 958); “inactive” in assay [15]; “inactive” in [16]; “inactive” in assay [17]. The outcome in assay [18] and in assay [19] was inactive.
